Measured values taken from the supplement of paper PMC11732987, “Enantioselective OTUD7B fragment discovery through chemoproteomics screening and high-throughput optimisation” (Communications Chemistry, 2025).

What was measured:
Experiment in all cases: log2 ratio of Biotin-Ahx-Ub-VS probe labelling (fragment/DMSO); higher = less target engagement (more negative = stronger competition), active = hit call of the paper (q ≤ 0.05, log2 ratio ≤ -1)
Conditions in all cases: compound concentration: 200 uM; treatment time: 3 h
USP19 = molecular target: T1, USP19 (UniProt O94966)
T1 sequence (whole entry): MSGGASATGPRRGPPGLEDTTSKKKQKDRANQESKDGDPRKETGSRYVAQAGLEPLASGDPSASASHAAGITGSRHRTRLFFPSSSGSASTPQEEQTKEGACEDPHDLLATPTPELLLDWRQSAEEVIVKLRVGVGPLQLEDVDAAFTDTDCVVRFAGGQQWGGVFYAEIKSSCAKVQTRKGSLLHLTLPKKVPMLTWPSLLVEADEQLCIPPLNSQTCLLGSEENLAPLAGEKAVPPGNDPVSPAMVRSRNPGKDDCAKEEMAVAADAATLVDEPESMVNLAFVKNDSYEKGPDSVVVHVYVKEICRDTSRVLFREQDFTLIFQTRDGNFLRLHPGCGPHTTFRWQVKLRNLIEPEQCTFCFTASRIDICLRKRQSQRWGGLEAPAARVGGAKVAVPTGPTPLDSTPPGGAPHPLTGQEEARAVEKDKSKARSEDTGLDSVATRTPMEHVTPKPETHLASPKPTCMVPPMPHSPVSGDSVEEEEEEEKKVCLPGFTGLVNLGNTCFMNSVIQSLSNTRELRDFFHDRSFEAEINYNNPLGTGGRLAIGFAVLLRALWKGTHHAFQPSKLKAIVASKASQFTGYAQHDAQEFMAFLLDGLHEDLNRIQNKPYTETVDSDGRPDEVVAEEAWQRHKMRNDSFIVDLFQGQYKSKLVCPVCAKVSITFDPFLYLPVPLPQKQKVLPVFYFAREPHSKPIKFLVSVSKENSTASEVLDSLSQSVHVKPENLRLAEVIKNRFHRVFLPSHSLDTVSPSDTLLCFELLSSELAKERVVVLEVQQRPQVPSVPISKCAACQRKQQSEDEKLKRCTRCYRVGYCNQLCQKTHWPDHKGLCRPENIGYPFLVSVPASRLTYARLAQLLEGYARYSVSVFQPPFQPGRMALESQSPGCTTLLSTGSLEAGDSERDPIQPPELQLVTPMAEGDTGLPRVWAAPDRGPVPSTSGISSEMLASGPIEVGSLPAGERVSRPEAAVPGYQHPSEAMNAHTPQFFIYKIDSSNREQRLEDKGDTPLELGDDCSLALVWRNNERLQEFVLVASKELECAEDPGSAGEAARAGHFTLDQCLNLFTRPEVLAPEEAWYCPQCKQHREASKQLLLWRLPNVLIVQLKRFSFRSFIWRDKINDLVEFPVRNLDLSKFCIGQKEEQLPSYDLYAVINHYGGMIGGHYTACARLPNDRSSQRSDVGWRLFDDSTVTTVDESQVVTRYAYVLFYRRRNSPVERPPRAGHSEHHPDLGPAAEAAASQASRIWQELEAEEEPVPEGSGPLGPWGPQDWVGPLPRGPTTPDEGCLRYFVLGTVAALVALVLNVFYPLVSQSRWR
How it was run: (§1)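 The table lists average log2 ratios of fragment over vehicle, from an unpaired t-test on global-median-normalised Spectronaut label-free quantities. Proteins with ≥2 unique peptides were used. Samples were HEK293T lysate (495 µg) treated in triplicate with fragment at 200 µM or vehicle for 3 h, then with Biotin-Ahx-Ub-VS (0.5 µM final) for 1 h, with labelled DUBs NeutrAvidin-enriched and run by diaPASEF LC-MS/MS.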

USP22 = molecular target: T2, USP22 (UniProt Q9UPT9)
T2 sequence (whole entry): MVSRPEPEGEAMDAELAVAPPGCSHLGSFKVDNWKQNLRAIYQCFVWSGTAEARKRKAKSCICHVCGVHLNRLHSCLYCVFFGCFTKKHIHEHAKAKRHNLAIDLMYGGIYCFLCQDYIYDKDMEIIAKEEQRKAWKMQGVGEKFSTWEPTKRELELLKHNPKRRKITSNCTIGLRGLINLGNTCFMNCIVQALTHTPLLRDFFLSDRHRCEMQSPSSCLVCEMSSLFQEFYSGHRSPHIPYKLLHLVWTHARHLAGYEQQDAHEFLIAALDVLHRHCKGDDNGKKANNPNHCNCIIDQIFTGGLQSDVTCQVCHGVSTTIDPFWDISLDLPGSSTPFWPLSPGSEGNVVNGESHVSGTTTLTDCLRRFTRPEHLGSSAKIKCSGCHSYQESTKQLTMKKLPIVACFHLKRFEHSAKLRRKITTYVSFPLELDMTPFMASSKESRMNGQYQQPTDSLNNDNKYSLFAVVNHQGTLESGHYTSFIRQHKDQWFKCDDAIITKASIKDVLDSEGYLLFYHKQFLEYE
How it was run: as §1

USP24 = USP24 (UniProt Q9UPU5)
USP24, sequence (Q9UPU5 whole entry): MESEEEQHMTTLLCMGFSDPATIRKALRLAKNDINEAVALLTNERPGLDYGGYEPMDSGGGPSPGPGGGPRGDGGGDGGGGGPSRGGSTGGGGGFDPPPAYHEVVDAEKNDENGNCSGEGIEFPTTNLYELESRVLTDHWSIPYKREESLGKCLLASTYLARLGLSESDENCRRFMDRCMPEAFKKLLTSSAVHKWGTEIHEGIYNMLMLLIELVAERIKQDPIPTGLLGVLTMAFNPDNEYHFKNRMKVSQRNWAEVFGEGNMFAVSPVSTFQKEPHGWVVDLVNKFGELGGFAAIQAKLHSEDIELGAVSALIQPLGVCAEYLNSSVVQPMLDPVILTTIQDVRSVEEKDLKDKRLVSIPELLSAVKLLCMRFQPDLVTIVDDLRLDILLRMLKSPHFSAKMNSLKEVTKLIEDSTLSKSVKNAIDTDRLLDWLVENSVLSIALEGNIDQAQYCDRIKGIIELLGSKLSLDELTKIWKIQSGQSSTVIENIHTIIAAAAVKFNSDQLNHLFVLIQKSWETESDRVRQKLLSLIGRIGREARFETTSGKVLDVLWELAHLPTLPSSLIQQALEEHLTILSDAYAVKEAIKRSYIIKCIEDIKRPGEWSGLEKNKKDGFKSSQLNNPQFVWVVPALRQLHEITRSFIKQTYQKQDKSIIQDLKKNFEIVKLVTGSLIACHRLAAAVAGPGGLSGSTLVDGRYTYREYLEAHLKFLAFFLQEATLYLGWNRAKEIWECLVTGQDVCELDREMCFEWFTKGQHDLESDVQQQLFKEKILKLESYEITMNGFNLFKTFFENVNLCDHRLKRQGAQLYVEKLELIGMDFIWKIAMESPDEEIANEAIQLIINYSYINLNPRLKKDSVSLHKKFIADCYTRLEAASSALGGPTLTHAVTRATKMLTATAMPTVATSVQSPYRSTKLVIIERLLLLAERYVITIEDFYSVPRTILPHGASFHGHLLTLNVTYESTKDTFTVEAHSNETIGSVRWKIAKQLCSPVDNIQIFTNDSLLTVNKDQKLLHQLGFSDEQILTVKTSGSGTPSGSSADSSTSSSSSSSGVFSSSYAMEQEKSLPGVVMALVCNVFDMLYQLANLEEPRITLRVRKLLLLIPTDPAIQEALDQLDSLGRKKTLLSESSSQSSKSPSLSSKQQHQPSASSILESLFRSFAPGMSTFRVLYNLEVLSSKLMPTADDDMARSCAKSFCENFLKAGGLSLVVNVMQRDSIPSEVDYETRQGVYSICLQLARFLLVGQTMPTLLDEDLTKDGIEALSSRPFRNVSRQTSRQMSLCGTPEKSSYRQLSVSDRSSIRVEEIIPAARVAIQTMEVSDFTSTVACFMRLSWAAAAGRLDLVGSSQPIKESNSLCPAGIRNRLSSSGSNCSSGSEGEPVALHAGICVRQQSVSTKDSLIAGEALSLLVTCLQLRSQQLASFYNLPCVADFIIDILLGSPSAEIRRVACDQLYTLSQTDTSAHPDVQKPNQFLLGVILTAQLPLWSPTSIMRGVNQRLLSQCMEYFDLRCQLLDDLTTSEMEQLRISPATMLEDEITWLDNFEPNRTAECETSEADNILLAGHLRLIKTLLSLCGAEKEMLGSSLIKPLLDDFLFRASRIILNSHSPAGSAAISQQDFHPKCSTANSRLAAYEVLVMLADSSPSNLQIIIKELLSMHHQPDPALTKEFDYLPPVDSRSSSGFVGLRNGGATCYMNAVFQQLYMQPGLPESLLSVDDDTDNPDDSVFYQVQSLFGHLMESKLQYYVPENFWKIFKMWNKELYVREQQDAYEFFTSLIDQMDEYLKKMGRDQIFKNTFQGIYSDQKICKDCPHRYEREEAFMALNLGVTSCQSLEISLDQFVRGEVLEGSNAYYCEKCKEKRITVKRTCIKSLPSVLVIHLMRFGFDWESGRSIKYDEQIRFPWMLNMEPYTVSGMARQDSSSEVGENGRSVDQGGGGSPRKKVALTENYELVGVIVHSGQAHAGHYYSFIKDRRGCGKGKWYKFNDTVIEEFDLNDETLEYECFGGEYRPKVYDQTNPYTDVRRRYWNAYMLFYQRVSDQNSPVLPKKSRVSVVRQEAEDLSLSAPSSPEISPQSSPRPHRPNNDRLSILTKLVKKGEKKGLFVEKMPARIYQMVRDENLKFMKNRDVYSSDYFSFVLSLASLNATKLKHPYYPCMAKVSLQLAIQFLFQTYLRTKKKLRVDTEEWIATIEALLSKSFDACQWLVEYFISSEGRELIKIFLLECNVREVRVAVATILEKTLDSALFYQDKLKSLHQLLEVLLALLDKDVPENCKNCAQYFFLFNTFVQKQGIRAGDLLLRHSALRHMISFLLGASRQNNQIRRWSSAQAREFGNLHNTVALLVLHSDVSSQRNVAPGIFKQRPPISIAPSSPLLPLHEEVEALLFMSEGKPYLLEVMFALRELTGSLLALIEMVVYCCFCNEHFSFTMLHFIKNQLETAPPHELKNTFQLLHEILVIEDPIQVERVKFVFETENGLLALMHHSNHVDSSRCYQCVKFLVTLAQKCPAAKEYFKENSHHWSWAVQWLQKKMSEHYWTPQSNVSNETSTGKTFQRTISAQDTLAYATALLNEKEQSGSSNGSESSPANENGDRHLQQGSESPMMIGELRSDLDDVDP
How it was run: as §1

USP25 = molecular target: T3, USP25 (UniProt Q9UHP3)
T3 sequence (whole entry): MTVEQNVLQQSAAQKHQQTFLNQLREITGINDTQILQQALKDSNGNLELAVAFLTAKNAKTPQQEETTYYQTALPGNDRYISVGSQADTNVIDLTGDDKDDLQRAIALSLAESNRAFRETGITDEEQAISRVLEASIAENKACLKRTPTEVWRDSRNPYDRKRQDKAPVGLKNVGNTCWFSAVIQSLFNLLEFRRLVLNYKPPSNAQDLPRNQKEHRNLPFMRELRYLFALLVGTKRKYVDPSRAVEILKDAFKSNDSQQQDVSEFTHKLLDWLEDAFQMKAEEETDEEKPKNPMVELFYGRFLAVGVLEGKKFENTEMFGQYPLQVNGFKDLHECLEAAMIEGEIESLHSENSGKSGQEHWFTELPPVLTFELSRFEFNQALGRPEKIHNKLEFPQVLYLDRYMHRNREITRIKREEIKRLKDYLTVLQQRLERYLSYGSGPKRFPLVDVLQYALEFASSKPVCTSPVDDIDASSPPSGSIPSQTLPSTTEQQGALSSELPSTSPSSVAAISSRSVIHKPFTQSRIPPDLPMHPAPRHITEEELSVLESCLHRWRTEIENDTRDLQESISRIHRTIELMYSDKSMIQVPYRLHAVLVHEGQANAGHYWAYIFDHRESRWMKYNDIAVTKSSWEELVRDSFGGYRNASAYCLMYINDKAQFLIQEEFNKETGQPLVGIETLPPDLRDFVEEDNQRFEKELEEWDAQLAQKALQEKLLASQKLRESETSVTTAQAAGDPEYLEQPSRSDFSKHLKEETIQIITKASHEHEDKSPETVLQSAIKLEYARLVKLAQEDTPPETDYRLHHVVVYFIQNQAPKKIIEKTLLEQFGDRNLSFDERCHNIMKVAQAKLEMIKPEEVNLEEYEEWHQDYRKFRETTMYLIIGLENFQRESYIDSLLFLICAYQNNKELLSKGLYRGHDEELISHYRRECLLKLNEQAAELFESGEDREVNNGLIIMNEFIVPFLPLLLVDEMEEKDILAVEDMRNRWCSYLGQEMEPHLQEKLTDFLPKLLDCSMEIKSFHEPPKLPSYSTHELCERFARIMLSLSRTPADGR
How it was run: as §1

USP28 = molecular target: T4, USP28 (UniProt Q96RU2)
T4 sequence (whole entry): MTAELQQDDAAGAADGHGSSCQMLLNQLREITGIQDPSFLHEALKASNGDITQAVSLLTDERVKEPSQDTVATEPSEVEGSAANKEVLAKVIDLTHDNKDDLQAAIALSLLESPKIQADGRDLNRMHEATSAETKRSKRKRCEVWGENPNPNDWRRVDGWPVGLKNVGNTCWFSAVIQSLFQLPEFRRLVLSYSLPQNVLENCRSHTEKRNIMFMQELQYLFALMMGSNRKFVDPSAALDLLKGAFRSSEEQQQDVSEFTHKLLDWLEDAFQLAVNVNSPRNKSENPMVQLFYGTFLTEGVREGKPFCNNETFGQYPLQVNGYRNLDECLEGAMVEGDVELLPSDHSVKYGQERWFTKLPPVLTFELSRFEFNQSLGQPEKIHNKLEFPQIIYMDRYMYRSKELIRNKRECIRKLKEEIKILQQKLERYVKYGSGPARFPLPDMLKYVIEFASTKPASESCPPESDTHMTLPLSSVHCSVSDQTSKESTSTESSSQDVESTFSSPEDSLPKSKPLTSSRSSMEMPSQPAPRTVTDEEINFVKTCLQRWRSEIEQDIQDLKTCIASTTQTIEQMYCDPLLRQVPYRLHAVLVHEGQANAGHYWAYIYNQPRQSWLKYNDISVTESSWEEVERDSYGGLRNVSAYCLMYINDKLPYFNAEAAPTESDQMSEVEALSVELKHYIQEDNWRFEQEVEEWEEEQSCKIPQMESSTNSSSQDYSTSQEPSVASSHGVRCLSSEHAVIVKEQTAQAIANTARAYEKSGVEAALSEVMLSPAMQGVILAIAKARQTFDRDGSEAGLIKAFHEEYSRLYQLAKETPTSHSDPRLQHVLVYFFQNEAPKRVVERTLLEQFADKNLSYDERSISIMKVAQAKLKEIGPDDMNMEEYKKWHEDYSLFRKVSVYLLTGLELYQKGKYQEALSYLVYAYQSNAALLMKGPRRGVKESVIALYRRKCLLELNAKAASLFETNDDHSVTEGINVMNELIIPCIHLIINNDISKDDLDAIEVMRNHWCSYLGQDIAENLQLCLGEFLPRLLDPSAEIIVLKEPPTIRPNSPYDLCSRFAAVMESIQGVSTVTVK
How it was run: as §1

Measured: log2 ratio of Biotin-Ahx-Ub-VS probe labelling

O=C(CCl)Nc1nnc(CC(F)(F)F)o1
inactive: USP19 -0.39 | USP22 -0.0202 | USP24 -0.372 | USP25 -0.777 | USP28 -0.479
